44 molecules from PubChem BioAssay (NCATS) can be followed below.

Test [1] concerns the target Protein phosphatase 1D (Homo sapiens) (UniProt O15297). Kind of test: RapidFire Mass Spectrometry qHTS Assay for Modulators of WT P53-Induced Phosphatase 1 (WIP1) (AID 1347424).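 Also: amount of dephosphorylated VEPPL-S-QETFS peptide product formed by WIP1.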 Also: potency is read from the fitted curve at half-maximal effect. As to activity change, negative = inhibition: series mostly up to about 63 µM. Summed up:
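10 nM WIP1 + cpd, 1 h RT; + 2 uM VEPPL-pS-QETFS, 5 min RT; stop 0.5% formic acid; labelled product standard 1 uM; RapidFire MS. Buffer 50 mM Tris pH 7.5, 30 mM MgCl2, 1 mM TCEP.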
A general note: In qHTS, concentration-response curves come from the screen itself.

Test [2] has the same target. Briefly: Rhodamine-PBP qHTS Assay for Modulators of WT P53-Induced Phosphatase 1 (WIP1) (AID 1347425). The method, boiled down: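 Read-out: Rhodamine-PBP fluorescence (ex 525/em 598 nm) for released Pi, read each minute for 11 min after adding 10 uM VEPPL-pS-QETFS; signal taken as f1 minus pre-substrate f0. Enzyme 5 nM WIP1 with 1 hr room-temperature compound preincubation.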

Test [3] in a line: Primary qHTS for inhibitors of La Crosse Virus (LACV) - induced cell death in SH-SY5Y cells (AID 1508616).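 Also: top concentration of the series differs between compounds; higher means more rescue of cells from virus-induced death.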 The method, boiled down:
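Readout was luminescence from ATPLite 1step added after a 6-day LACV infection (0.01 MOI) of SH-SY5Y cells that had received pin-transferred compound 24 hr after seeding.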

Test [4] concerns the target Calcium and integrin-binding protein 1 (Homo sapiens) (UniProt Q99828). Briefly: Primary qHTS for Identification of Calcium Integrin Binding Protein 1 (CIB1) Competitor (AID 1508620). Also: potency is read from the fitted curve at half-maximal effect.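 As to activity change, negative = inhibition: GST tagged CIB1 binding a fluorescein labelled alphaIIb integrin peptide tracer; top concentration of the series differs between compounds.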 Summed up: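 CIB1-GST (1 uM final) and compound incubated 15 min at room temperature before adding FITC-alphaIIb peptide tracer (100 nM final). Competition for binding read by fluorescence polarization (ex 480, em 540) after another 15 min at room temperature.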

A short description of test [5]: Confirmatory qHTS for small molecule stabilizers of the endoplasmic reticulum resident proteome: Secreted ER Calcium Modulated Protein (SERCaMP) assay (AID 1508628). Also: nearly all actives have a fitted effect of over 40% in size. Also: potency is read from the fitted curve at half-maximal effect. Summed up: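 We seeded SH-SY5Y-GLuc-SERCaMP cells, added compounds (three concentrations in the primary run, eleven up to 76.6 uM in confirmation), incubated 16 h, depleted ER calcium with thapsigargin, and read luciferase 4 h later.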

A short description of test [6]: Counterscreen qHTS for small molecule stabilizers of the endoplasmic reticulum resident proteome: GLuc-NoTag assay (AID 1508627).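 Also: SH-SY5Y cells given compound then 100 nM thapsigargin to empty ER calcium; series mostly up to about 76 µM.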 The method, boiled down: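 Luminescence of Gaussia luciferase secreted into the medium (coelenterazine, 0.07x final, unlysed cells) was the read-out. Human SH-SY5Y neuroblastoma cells constitutively secreting untagged GLuc received compound for 19 h, then 100 nM thapsigargin for 4 h.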
For orientation: A counterscreen serves to expose hits that act by an unwanted route or on another target.

The target of test [7] is Calcium and integrin-binding protein 1 (Homo sapiens) (UniProt Q99828). Briefly: Confirmatory qHTS for Identification of Calcium Integrin Binding Protein 1 (CIB1) Competitor (AID 1508617). Also: potency is read from the fitted curve at half-maximal effect; nearly all actives have a fitted effect of over 65% in size. Summed up: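 Fluorescence polarization competition: CIB1-GST (1 uM final) in 5 mM HEPES pH 7.4, 125 mM NaCl, 5 mM CaCl2, 0.01% Tween20 preincubated 15 min RT with compound (up to 114 uM), then FITC-alphaIIb peptide (100 nM) added, 15 min RT.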

Results filed as inconclusive are left out. Where a call stands in place of a potency, no number is given. A number with no mark means an inactive call. The source made the active and inactive calls. Calls follow the shape of the dose curve; as a rule, active = well fitted curve in the direction sought with a large enough effect; inconclusive = small, poorly fitted or top-dose-only effect, or another doubt; inactive = no such curve, though single readings can be large; an effect the other way counts as inactive or inconclusive.

Calcium and integrin-binding protein 1 (Homo sapiens), sequence (Q99828 whole entry, looked up): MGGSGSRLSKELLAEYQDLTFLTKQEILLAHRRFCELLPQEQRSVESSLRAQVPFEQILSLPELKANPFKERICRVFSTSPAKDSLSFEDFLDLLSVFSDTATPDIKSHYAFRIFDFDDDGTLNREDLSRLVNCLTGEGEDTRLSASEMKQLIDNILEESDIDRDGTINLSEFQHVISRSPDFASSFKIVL
Protein phosphatase 1D (Homo sapiens), sequence (O15297 whole entry, looked up): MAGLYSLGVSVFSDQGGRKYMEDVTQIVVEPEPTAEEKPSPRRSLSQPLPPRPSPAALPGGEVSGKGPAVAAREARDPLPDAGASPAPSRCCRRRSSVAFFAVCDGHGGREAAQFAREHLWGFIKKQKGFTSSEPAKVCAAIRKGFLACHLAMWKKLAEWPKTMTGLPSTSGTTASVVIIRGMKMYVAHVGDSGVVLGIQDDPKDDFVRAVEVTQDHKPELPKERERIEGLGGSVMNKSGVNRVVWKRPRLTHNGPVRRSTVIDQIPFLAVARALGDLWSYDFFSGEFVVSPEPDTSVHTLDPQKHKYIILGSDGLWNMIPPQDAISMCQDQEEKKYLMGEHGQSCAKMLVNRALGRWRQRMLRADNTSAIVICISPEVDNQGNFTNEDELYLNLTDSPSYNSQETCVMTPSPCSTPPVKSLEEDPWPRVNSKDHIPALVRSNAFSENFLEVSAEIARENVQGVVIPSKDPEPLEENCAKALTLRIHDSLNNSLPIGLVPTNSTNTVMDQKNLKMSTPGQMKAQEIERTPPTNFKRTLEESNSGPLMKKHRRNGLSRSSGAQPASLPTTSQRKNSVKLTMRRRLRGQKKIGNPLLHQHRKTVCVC

As to `CC(=O)O[C@H]1C[C@@H]2CC[C@@H]3[C@H](CC[C@@]4(C)[C@H]3C[C@H]([N+]3(C)CCCCC3)[C@@H]4OC(C)=O)[C@@]2(C)C[C@@H]1N1CCCCC1`, the Potency result in test [1] and in test [4] was “inactive” in each case. Moreover, the outcome in test [2] and in test [3] was inactive.

Take `CCN[C@@H]1C[C@H](N)[C@@H](OC2OC(CN)=CCC2N)[C@H](O)[C@H]1O[C@H]1OC[C@](C)(O)[C@H](NC)[C@H]1O` (stereo not given in full): the activity change, negative = inhibition is -11.3% [at 0.505 µM] in test [1], -2.47% [at 0.575 µM] in test [2] and 1.28% [at 1.07 µM] in test [4]. In test [3], the activity change is -7.05% [at 0.0343 µM].

On to `Cc1ccc(S(=O)(=O)NC(=O)NC2CCCC2)cc1`, for which the Potency entry in test [1] and in test [4] was “inactive” throughout. Moreover, the molecule was called inactive in test [2] and in test [3].

For the molecule `CCCCCN=C(N)N/N=C/c1c[nH]c2ccc(OC)cc12`, the Potency result in test [1] and in test [4] was “inactive” in each case. Moreover, the call in test [2] and in test [3] was inactive.

`CN1CCC[C@@H]1CCO[C@](C)(c1ccccc1)c1ccc(Cl)cc1`: the Potency entry in test [1] and in test [4] was “inactive” throughout. Besides, the result in test [2] was inactive. Besides, the Potency in test [5] is 15.8 µM (active).

As to `Cc1cccc(C)c1NC(=O)CN1CCCCCC1`, the Potency result in test [1] and in test [4] was “inactive” each time. Also, the molecule was classed as inactive in test [3].

For `CCCCCCCCCCCCCCC[C@H](O)[C@@H](N)CO`, the Potency result in test [1], in test [6] and in test [5] was “inactive” each time. The result in test [2] and in test [3] was inactive.

Consider `CCN(CC)CCOc1ccc2c(c1)C(=O)c1cc(OCCN(CC)CC)ccc1-2`, for which the Potency result in test [1] and in test [4] was “inactive” in each case. Besides, the molecule was classed as inactive in test [2].

With `Cc1ccc2c(Br)cc(Br)c(O)c2n1`, the Potency entry in test [1] and in test [4] was “inactive” each time. In test [2], the outcome was inactive.

`C[C@]12CCC(=O)C=C1C=C[C@@H]1[C@@H]2CC[C@@]2(C)[C@H]1CC[C@@]21CCC(=O)O1`: the Potency entry in test [1] and in test [4] was “inactive” each time. For the same molecule, the result in test [3] was inactive.

On to `CC(C(=O)O)c1cccc(Oc2ccccc2)c1` (stereo not given), for which the Potency entry in test [1] and in test [4] was “inactive” throughout. The call in test [3] was inactive.

Regarding `Oc1c(Cl)cc(Cl)c(Cl)c1Cc1c(O)c(Cl)cc(Cl)c1Cl`, the Potency in test [1] is 8.91 µM (active). Also, the molecule was classed as inactive in test [3].

As for `CNCCCCOc1ccccc1Cc1ccccc1`, the Potency result in test [1] and in test [4] was “inactive” each time. The molecule was classed as inactive in test [3].

As to `COc1cc(O)c(C(=O)c2ccccc2)cc1S(=O)(=O)O`, the Potency entry in test [1] and in test [4] was “inactive” in each case. In addition, the molecule was classed as inactive in test [3].

Take `CCc1oc2ccccc2c1C(=O)c1cc(I)c(O)c(I)c1`: the Potency in test [1] is 3.55 µM (active); in test [7] it was 35.5 µM (active). Besides, the molecule was called inactive in test [3].

For `Oc1ccc(Cl)cc1Cc1cc(Cl)ccc1O`, the Potency in test [1] was 22.4 µM (active); in test [7], 44.7 µM (active); in test [4], 79.4 µM (active). Moreover, the molecule was classed as inactive in test [3].

Take `CCC(CC)(CC(=O)Nc1cccc(/C=C/c2nc(C3CCC3)cs2)c1)C(=O)O`: the Potency result in test [1] and in test [4] was “inactive” throughout. Besides, the outcome in test [3] was inactive.

As for `C[C@@]12C(=O)OC(=O)[C@]1(C)C1CCC2O1`, the Potency result in test [1] and in test [4] was “inactive” each time. The outcome in test [2] was inactive.

In the case of `CCCCN1C[C@H](O)[C@@H](O)[C@H](O)[C@H]1CO`, the Potency result in test [1] and in test [4] was “inactive” throughout. The molecule was classed as inactive in test [3].

Regarding `O=S(c1cc(Cl)cc(Cl)c1O)c1cc(Cl)cc(Cl)c1O`, the Potency in test [1] was 31.6 µM (active). In addition, the outcome in test [3] was inactive. The Potency result in test [4] is “inactive”.

Turning to `Cc1ccc(O)c([C@H](CCN(C(C)C)C(C)C)c2ccccc2)c1`, the Potency entry in test [1] and in test [4] was “inactive” each time. The outcome in test [2] was inactive.

With `CCCCCCCCCCC[C@@H](C[C@@H]1OC(=O)[C@H]1CCCCCC)OC(=O)[C@H](CC(C)C)NC=O`, the Potency result in test [1] and in test [4] was “inactive” in each case. For the same molecule, in test [2], the molecule was classed as inactive.

Take `C=C[C@@]1(C)CC(=O)[C@]2(O)[C@@]3(C)[C@@H](O)CCC(C)(C)[C@@H]3[C@H](O)[C@H](OC(C)=O)[C@@]2(C)O1`: the Potency entry in test [1] and in test [4] was “inactive” each time. Further, the outcome in test [3] was inactive.

As for `CC(C)=CCOc1ccc(/C=C/C(=O)c2ccc(OCC=C(C)C)cc2OCC(=O)O)cc1`, the Potency entry in test [1] is “inactive”. For the same molecule, in test [3], the result was inactive.

Regarding `CC(=O)OCC(=O)[C@H]1CC[C@H]2[C@@H]3CCC4=CC(=O)CC[C@]4(C)[C@H]3CC[C@]12C`, the Potency entry in test [1] and in test [4] was “inactive” throughout. Besides, the result in test [3] was inactive.

Consider `O=C(c1ccc(F)cc1)C1CCN(CCn2c(=S)[nH]c3ccccc3c2=O)CC1`, for which the Potency entry in test [1] and in test [4] was “inactive” throughout. In addition, in test [2], the molecule was classed as inactive.

Take `Cc1ccc(-c2ncc(Cl)cc2-c2ccc(S(C)(=O)=O)cc2)cn1`: the Potency result in test [1] and in test [4] was “inactive” each time. Besides, in test [3], the molecule was classed as inactive.

`CCCCN=C(N)N=C(N)N`: the Potency result in test [1] is “inactive”. For the same molecule, the molecule was classed as inactive in test [3].

As for `CN(C)C(=O)Nc1ccc(Cl)c(Cl)c1`, the Potency entry in test [1] and in test [4] was “inactive” throughout. Moreover, in test [3], the outcome was inactive.

For `CCN(CC)CCOC(=O)C1(c2ccccc2)CCCC1`, the Potency result in test [1] and in test [4] was “inactive” each time. In addition, in test [3], the outcome was inactive.

On to `CCCCc1cc2ccccc2c(OCCN(C)C)n1`, for which the Potency entry in test [1] and in test [4] was “inactive” each time. Moreover, in test [3], the molecule was classed as inactive.

As for `NCc1ccccc1Sc1ccccc1CO`, the Potency result in test [1] and in test [4] was “inactive” throughout. Besides, in test [3], the outcome was inactive.

With `NCCNC(=O)c1ccc(Cl)cn1`, the Potency result in test [1] and in test [4] was “inactive” throughout. For the same molecule, in test [3], the molecule was called inactive.

With `C=C1c2cccc(O)c2C(O)=C2C(=O)[C@]3(O)C(O)=C(C(N)=O)C(=O)[C@@H](N(C)C)[C@@H]3[C@@H](O)[C@H]12`, in test [1], the Potency is 28.2 µM (active). In test [3], the molecule was called inactive.

As for `O=c1[nH]c(=O)n([C@H]2C[C@H](O)[C@@H](CO)O2)cc1F`, the Potency result in test [1] and in test [4] was “inactive” throughout. In addition, the result in test [2] was inactive.

Turning to `CCCCCCCCOc1ccc(C(=O)c2ccccc2)c(O)c1`, the Potency result in test [1] and in test [4] was “inactive” each time. Further, the molecule was called inactive in test [3].

For `NS(=O)(=O)c1cc(C(=O)O)cc(N2CCCC2)c1Oc1ccccc1`, the Potency entry in test [1] and in test [4] was “inactive” throughout. In addition, the molecule was called inactive in test [3].

On to `CCc1oc2ccccc2c1C(=O)c1cc(Br)c(O)c(Br)c1`, for which the Potency in test [1] is 6.31 µM (active). For the same molecule, in test [3], the outcome was inactive.

On to `NC(=O)n1c(O)c(C(=O)c2cccs2)c2cc(Cl)ccc21`, for which the Potency entry in test [1] and in test [4] was “inactive” in each case. Besides, in test [3], the outcome was inactive.

As to `C[C@H]1O[C@@H](O[C@H]2CC[C@@]3(C)[C@H](CC[C@@H]4[C@@H]3C[C@@H](O)[C@]3(C)[C@@H](C5=CC(=O)OC5)CC[C@]43O)C2)C[C@H](O)[C@@H]1O[C@H]1C[C@H](O)[C@H](O[C@H]2C[C@H](O)[C@H](O[C@@H]3O[C@H](CO)[C@@H](O)[C@H](O)[C@H]3O)[C@@H](C)O2)[C@@H](C)O1`, the Potency result in test [1] and in test [4] was “inactive” throughout. The outcome in test [2] was inactive.

With `CCCCCCCCCCCCCCCCO`, the Potency result in test [1] and in test [4] was “inactive” throughout. The result in test [3] was inactive.

For the molecule `COc1ccc(C(Cl)=C(c2ccc(OC)cc2)c2ccc(OC)cc2)cc1`, the Potency entry in test [1] and in test [4] was “inactive” in each case. Further, the call in test [3] was inactive.

For `CC(=O)NC(=O)c1ccccc1O`, the Potency entry in test [1] and in test [4] was “inactive” throughout. Besides, the outcome in test [3] was inactive.

Regarding `O=C(O)C1(C(=O)O)CCC1.[NH2-].[NH2-].[Pt+2]`, the Potency in test [1] is 11.2 µM (active). Besides, the result in test [3] was inactive. Also, the Potency entry in test [4] is “inactive”.
